Data: PubChem BioAssay (NCI)
Compounds without any hit were thinned out: in the full panel of roughly 83,000, 20% have a hit.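 In brief: 96-well plates, 48 h treatment, single concentration, percent growth endpoint.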 Activity calls are given as the source filed them. How the source made its calls: active means growth percent below 10; inactive means the rest.

Tests used:
Assay in all cases: NCI-60 one-dose screen, 48 h (100 = growth as untreated, 0 = no growth, -100 = all killed)
Settings in all cases: 10 µM unless noted
[1] = tested on: HCT-15 colon
[2] = tested on: HT29 colon
[3] = tested on: SNB-75 CNS
[4] = tested on: SNB-19 CNS
[5] = tested on: U251 CNS
[6] = tested on: PC-3 prostate
[7] = tested on: SK-MEL-5 melanoma
[8] = tested on: UACC-62 melanoma
[9] = tested on: LOX IMVI melanoma
[10] = tested on: SK-MEL-28 melanoma
[11] = tested on: SK-MEL-2 melanoma
[12] = tested on: EKVX NSCLC
[13] = tested on: SN12C renal
[14] = tested on: UO-31 renal
[15] = tested on: TK-10 renal
[16] = tested on: ACHN renal
[17] = tested on: CAKI-1 renal
[18] = tested on: A498 renal
[19] = tested on: CCRF-CEM leukemia
[20] = tested on: MOLT-4 leukemia

Measured: growth

CCCCCCCCCCCCCCCCS(=O)(=O)Nc1cc(C(=O)NN)cc(C(=O)NN)c1
inactive: [1] 50.5% | [2] 88% | [3] 94.3% | [4] 52.2% | [5] 47.9% | [6] 38.8% | [7] 73.7% | [8] 70.3% | [9] 70% | [10] 91.9% | [11] 114% | [12] 47.1% | [13] 72.9% | [14] 65% | [15] 68.6% | [16] 77.1% | [17] 49% | [18] 90.4% | [19] 34.3% | [20] 21.5%

O=C(Nc1ccccc1Cl)Oc1ccc2ccccc2c1
inactive: [1] 99.2% | [2] 98.9% | [3] 83.7% | [4] 98.3% | [5] 103% | [6] 102% | [7] 110% | [8] 91.8% | [9] 95.1% | [10] 106% | [11] 97.3% | [12] 98.9% | [13] 99.3% | [14] 68.7% | [15] 130% | [16] 98.3% | [17] 97.8% | [18] 100% | [19] 114% | [20] 78.2%

Clc1ccc2c(c1)-c1ccccc1C1=NCCN12
active: [2] 4.08% | [11] -0.581%
inactive: [1] 20% | [3] 49.5% | [4] 41.6% | [5] 25% | [6] 28.5% | [7] 19.9% | [8] 30.3% | [9] 11.7% | [10] 43.2% | [12] 51.5% | [13] 29.1% | [14] 10.8% | [15] 20.1% | [16] 14.1% | [17] 29.4% | [18] 10.3% | [19] 28.4% | [20] 17.1%

CCc1oc2ccccc2c1C(=O)c1cc(I)c(O)c(I)c1
inactive: [1] 33.2% | [2] 98.5% | [3] 31.9% | [4] 54.2% | [5] 29.1% | [6] 74.9% | [7] 32.2% | [8] 45.6% | [9] 51.4% | [10] 62.4% | [12] 84.5% | [13] 46.4% | [14] 80% | [15] 87.7% | [16] 72.9% | [17] 45.9% | [18] 98.2% | [19] 66.2% | [20] 32.5%
active: [11] 1.14%

COc1c(B(O)O)cccc1-c1nc2c(F)cc3n[nH]c(C)c3c2c2c1CCCC2
inactive: [1] 18.3% | [2] 17% | [4] 18.1% | [5] 13.6% | [6] 27.3% | [7] 20.4% | [9] 11.8% | [10] 25% | [12] 34.8% | [13] 19.3% | [19] 17.7% | [20] 28.7%
active: [3] -21.6% | [8] 3.54% | [11] -10.3% | [14] -2.78% | [15] -2.49% | [16] 8.08% | [17] 0.215% | [18] -53.6%

CC(CN1CCN(C)CC1)CN1c2ccccc2Sc2ccc(C(F)(F)F)cc21 (stereo not given)
active: [1] 6.79% | [2] -49.9% | [5] 1% | [7] -82.7% | [8] -40.4% | [9] -2.88%
inactive: [3] 45.5% | [4] 63.1% | [6] 31.3% | [10] 22.4% | [11] 70% | [12] 70.4% | [13] 47.2% | [14] 39.2% | [15] 21% | [16] 38.1% | [17] 37.3% | [18] 60.3% | [19] 25.2% | [20] 15.9%

O=C(NC1CC1)c1ccc(-c2nc3ccc4[nH]ncc4c3c3c2CCCC3)cc1
active: [3] -5.58% | [11] 2.88% | [15] 8.68% | [17] 0.658% | [18] -5.47%
inactive: [1] 29% | [2] 35.2% | [4] 65.3% | [5] 34.5% | [6] 43.1% | [7] 55.2% | [8] 28.8% | [9] 38.7% | [10] 47.4% | [12] 55.6% | [13] 48.4% | [14] 25.9% | [16] 17.1% | [19] 29.7% | [20] 38.8%

Oc1[nH]c2ccc(Cl)cc2c1/C=c1/ccc2c(c1)N=C(c1ccc(F)cc1)N=2
inactive: [1] 19.3% | [2] 62.4% | [3] 55.6% | [4] 69% | [5] 72% | [6] 48.5% | [7] 59.3% | [8] 69% | [9] 46.1% | [10] 53.7% | [11] 92.3% | [12] 40.4% | [13] 74.1% | [14] 61.4% | [15] 111% | [16] 86.6% | [17] 44.5% | [18] 56.1% | [20] 35%
active: [19] 7.83%
